{"source": "PubChem BioAssay AID430", "about": "(Sanford-Burnham Center for Chemical Genomics, 2006)", "note": "Among all 63,000 compounds or so, about 1,100 (1.7%) were called active. Rule as the data show it: active = cytotoxicity above about 50%; inactive = the rest. The list comes from a sample in which actives are over-represented; it also holds similar structures and randomly drawn compounds. Measured potencies and affinities stand elsewhere."}
{"assay": "HPDE-C7 pancreatic duct cell viability loss – fluorescence, HTS (AID 430);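 also: cells exposed to compound for 48 hours before viability readout; 0% = vehicle and 100% = reference cytotoxic drug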", "conditions": "HPDE-C7 pancreatic duct cells viability, at 10 µM, active compounds read high"}
{"molecule": "O=C(O)CN1CCN(Cc2ccc(F)cc2Cl)C1=O", "cytotoxicity": "-10.1% (inactive)"}
{"molecule": "CCCSc1ccc2nc(NC(=O)OC)[nH]c2c1", "cytotoxicity": "67.1% (active)"}
{"molecule": "CCNc1ccc(C(=O)OCC)cc1NC(=O)c1cccc(N(C)C)c1", "cytotoxicity": "54.6% (active)"}
{"molecule": "Cc1nc2c(o1)CCc1ccccc1C2N1CCN(C)CC1", "note": "(stereo not drawn)", "cytotoxicity": "-16.4% (inactive)"}
{"molecule": "O=C(CSc1nnc(-c2ccc(Cl)cc2)n1Cc1ccco1)c1cccs1", "cytotoxicity": "-6.2% (inactive)"}
{"molecule": "Cc1cc(C)c(C#N)c(SCS(=O)Cc2ccc(Cl)cc2)n1", "note": "(stereo not drawn)", "cytotoxicity": "50.3% (active)"}
{"molecule": "NC1=NC(c2ccc(F)cc2)n2c(nc3ccccc32)N1", "note": "(stereo not drawn)", "cytotoxicity": "-3.6% (inactive)"}
{"molecule": "CCc1cc2c(=O)c(-c3nc4ccccc4[nH]3)coc2cc1OC(=O)N1CCOCC1", "cytotoxicity": "-31.2% (inactive)"}
{"molecule": "O=C(Nc1ccc2nc(-c3ccccc3)oc2c1)c1ccco1", "cytotoxicity": "68.7% (active)"}
{"molecule": "O=C(Nc1ccc(Oc2ccc(S(=O)(=O)N3CCOCC3)cn2)cc1)c1ccco1", "cytotoxicity": "2.4% (inactive)"}
{"molecule": "Cc1ccc(C(=O)CSc2nnc(-c3ccco3)n2Cc2ccccc2)cc1", "cytotoxicity": "-16.2% (inactive)"}
{"molecule": "CCCn1c(SCC(=O)Nc2nnc(CC)s2)nnc1-c1ccco1", "cytotoxicity": "-5% (inactive)"}
{"molecule": "CC(C)Cc1cc(C(=O)NCc2cccs2)no1", "cytotoxicity": "-21.1% (inactive)"}
{"molecule": "CCCCc1ccc(-c2ccc(C)cc2O)nc1", "cytotoxicity": "-28.6% (inactive)"}
{"molecule": "O=C(Nc1ccc(N2CCOCC2)cc1)C1CCCN(S(=O)(=O)c2ccccc2)C1", "note": "(stereo not drawn)", "cytotoxicity": "0.2% (inactive)"}
{"molecule": "COc1ccc(NC(=O)CSc2nnc(-c3ccccc3C)n2N)cc1OC", "cytotoxicity": "-3.3% (inactive)"}
{"molecule": "Cc1c(N=Cc2cc3c(cc2Cl)OCO3)c(=O)n(-c2ccccc2)n1C", "cytotoxicity": "-3.1% (inactive)"}
{"molecule": "COc1cccc(C2C3=C(N=C4SCC(=O)N42)c2ccccc2CC3)c1OC", "note": "(stereo not drawn)", "cytotoxicity": "-2.4% (inactive)"}
{"molecule": "Cn1c(NCC(O)c2ccccc2)nc2c1c(=O)n(Cc1ccc(Cl)cc1)c(=O)n2C", "note": "(stereo not drawn)", "cytotoxicity": "53.2% (active)"}
{"molecule": "CCOC(=O)CCn1c(CC(=O)OCC)nc2ccccc21", "cytotoxicity": "-8.6% (inactive)"}
{"molecule": "CCOc1ccccc1NC(=O)CSc1nnc(CNC(=O)c2ccco2)o1", "cytotoxicity": "6.4% (inactive)"}
{"molecule": "COc1ccc(OC(=O)c2cc3ccccc3o2)cc1", "cytotoxicity": "-0.5% (inactive)"}
{"molecule": "Cc1ccc(Nc2cc(C)nn2-c2nc(C)cc(=O)[nH]2)cc1", "cytotoxicity": "102% (active)"}
{"molecule": "Cn1c(=O)c2c(-c3ccccc3)n(CCCN3CCOCC3)cc2n(C)c1=O", "cytotoxicity": "-14% (inactive)"}
{"molecule": "O=C(O)CC(c1ccc(Cl)cc1)N1C(=O)CCC1=O", "note": "(stereo not drawn)", "cytotoxicity": "-2.8% (inactive)"}
{"molecule": "COC(=O)c1ccc(NS(=O)(=O)c2ccc(OC)cc2)cc1", "cytotoxicity": "2% (inactive)"}
{"molecule": "O=C(CN(Cc1ccco1)C(=O)CNS(=O)(=O)c1ccc(Cl)cc1)NCc1ccc(F)cc1", "cytotoxicity": "70% (active)"}
{"molecule": "O=C(NCc1cccnc1)C1c2ccccc2C(=O)N1Cc1ccco1", "note": "(stereo not drawn)", "cytotoxicity": "-4.7% (inactive)"}
